Assay [1] has as its target Cytochrome P450 3A4 (Homo sapiens) (UniProt P08684). Nature of the assay: qHTS Assay for Inhibitors and Substrates of Cytochrome P450 3A4 (AID 884; active = well fitted curve in the direction sought with a large enough effect; an effect the other way counts as inactive or inconclusive; note: nearly all actives have a fitted effect of over 50% in size; note: potency is the fitted concentration of half-maximal effect). In short, it runs like this:
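Luminescent readout of luciferin produced by CYP3A4 (20 nM) dealkylation of Luciferin-PPXE, 25 uM (its KM). NADPH-driven reaction ran 60 min at RT after 10 min compound preincubation; data scaled to 57 uM ketoconazole as 100% inhibition.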

The target of assay [2] is DNA dC->dU-editing enzyme APOBEC-3G (Homo sapiens) (UniProt Q9HC16). Nature of the assay: qHTS for inhibitors of Vif-A3G interactions: Validation (AID 588379; active = well fitted curve in the direction sought with a large enough effect; an effect the other way counts as inactive or inconclusive; note: 0% is about no effect). In short, it runs like this: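 Yellow fluorescence (Ex 488, Em 500-530) of Vif-coexpressing HeLa A3G-eYFP cells, scanned by Acumen cytometer, reports blocked A3G degradation. Cells plated at 700/well overnight at 37 deg C before compound addition, then a further overnight compound incubation at 37 deg C.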
Chain of DNA dC->dU-editing enzyme APOBEC-3G (Homo sapiens) (Q9HC16 whole entry, looked up): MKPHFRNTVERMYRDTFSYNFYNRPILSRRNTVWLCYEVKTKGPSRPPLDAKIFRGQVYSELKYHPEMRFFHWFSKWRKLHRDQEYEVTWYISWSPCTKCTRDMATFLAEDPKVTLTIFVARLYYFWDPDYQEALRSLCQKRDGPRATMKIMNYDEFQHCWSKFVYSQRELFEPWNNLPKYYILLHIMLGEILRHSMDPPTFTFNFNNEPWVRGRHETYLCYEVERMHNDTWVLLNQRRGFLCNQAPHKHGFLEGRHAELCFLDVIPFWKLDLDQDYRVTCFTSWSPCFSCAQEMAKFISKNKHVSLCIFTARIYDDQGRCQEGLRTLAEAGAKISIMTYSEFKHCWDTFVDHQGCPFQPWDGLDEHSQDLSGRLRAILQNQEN

For assay [3], the target named is Androgen receptor (Homo sapiens) (UniProt P10275). Put plainly: qHTS assay for small molecule agonists of androgen receptor signaling (AID 588515; active = well fitted curve in the direction sought with a large enough effect in the signal ratio, with a control signal flat; the % refers to the signal ratio; note: % is set by controls: 0 for no effect and ±100 for the full control effect). Particulars: AR-UAS-bla HEK293, beta-lactamase ratio, agonist 16 h; stronger effect = higher value. In a few lines: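 Stimulation of an AR-responsive β-lactamase reporter in GripTite HEK293 cells was measured after 16 h compound exposure at 37 °C, via CCF4 fluorescence after 2 h RT. EC50 from Hill fits, normalized to R1881 at 30 nM.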
Chain of Androgen receptor (Homo sapiens) (P10275 whole entry, looked up): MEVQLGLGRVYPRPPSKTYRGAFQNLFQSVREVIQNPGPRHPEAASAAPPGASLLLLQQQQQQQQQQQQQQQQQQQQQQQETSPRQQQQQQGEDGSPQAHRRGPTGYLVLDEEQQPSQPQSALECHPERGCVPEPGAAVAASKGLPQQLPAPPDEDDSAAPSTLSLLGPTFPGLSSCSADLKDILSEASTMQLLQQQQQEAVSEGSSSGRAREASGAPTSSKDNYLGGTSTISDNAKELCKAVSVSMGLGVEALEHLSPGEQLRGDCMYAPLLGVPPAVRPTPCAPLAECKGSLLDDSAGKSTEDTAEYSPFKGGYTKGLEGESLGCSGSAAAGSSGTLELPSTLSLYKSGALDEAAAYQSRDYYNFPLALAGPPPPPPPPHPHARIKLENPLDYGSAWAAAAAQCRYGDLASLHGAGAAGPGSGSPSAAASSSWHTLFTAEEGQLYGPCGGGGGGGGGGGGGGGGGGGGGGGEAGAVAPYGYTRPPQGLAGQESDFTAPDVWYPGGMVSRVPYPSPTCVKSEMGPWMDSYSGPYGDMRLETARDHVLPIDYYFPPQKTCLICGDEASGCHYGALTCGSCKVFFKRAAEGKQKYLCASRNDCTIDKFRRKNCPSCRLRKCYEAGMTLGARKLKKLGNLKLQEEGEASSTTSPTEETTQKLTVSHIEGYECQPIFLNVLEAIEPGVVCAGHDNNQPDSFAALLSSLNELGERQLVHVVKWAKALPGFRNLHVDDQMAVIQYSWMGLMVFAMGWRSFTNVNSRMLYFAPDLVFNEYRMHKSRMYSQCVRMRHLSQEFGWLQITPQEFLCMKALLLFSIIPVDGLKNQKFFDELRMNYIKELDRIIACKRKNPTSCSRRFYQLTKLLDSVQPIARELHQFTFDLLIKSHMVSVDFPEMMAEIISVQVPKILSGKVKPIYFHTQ

Assay [4] shares this target. Nature of the assay: qHTS assay for small molecule antagonists of androgen receptor signaling (AID 588516; active = well fitted curve in the direction sought with a large enough effect in the signal ratio, with a control signal flat, not every such curve was filed as active; the % refers to the signal ratio; note: % is set by controls: 0 for no effect and ±100 for the full control effect). In short, it runs like this:
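AR-UAS-bla GripTite HEK 293 cells (2000/well) treated with compound titrations plus 10 nM R1881 for 16 h at 37C. Beta-lactamase read by CCF4 FRET (460/530 nm); IC50 from Hill fits, normalized to R1881 and DMSO control wells.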

Assay [5] concerns the target Bile acid receptor (Homo sapiens) (UniProt Q96RI1). Nature of the assay: qHTS assay for small molecule antagonists of farnesoid X receptor signaling (AID 588526). Note: % is set by controls: 0 for no effect and ±100 for the full control effect. In short, it runs like this: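 Antagonist mode: titrated compounds tested against chenodeoxycholic acid stimulation (normalized to 50 uM CDCA and DMSO) in GeneBLAzer HEK293T cells for 16 h. Beta-lactamase read by CCF4 fluorescence; IC50 from Hill fits.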

Assay [6] is described as follows: qHTS assay for small molecule antagonists of peroxisome proliferator-activated receptor delta signaling (AID 588535; active = well fitted inhibition curve with a large enough effect in the signal ratio, with a control signal flat, not every such curve was filed as active; the % refers to the signal ratio;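 for max response: cells co-treated with a PPAR-delta agonist as stimulator during compound exposure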). The conditions noted are these: HEK293T PPARd-UAS-bla, beta-lactamase FRET ratio, 18 h; 460 nm channel. In short, it runs like this: (§1)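 Fluorescence from CCF4-loaded GeneBLAzer PPAR-delta-UAS-bla HEK293T cells (2 hrs RT loading) quantified reporter inhibition after an 18 hr, 37 C compound exposure across a titration.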

The target in assay [7] is Peroxisome proliferator-activated receptor delta (Homo sapiens) (UniProt Q03181). The assay is described as above. In short, it runs like this: as §1
Chain of Peroxisome proliferator-activated receptor delta (Homo sapiens) (Q03181 whole entry, looked up): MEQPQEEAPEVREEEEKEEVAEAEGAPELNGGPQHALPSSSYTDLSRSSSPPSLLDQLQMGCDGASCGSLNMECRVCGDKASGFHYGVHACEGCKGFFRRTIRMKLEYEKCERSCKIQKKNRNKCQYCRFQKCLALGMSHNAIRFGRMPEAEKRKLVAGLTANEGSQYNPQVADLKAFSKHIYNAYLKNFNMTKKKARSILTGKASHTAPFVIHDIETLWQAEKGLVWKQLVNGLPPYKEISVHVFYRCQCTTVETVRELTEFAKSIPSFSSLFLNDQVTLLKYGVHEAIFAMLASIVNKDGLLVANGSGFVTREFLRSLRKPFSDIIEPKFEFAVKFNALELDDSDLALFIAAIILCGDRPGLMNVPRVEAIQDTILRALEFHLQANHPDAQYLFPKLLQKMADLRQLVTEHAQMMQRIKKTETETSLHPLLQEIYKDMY
Assay [8] is described as follows: qHTS assay for small molecule agonists of the antioxidant response element (ARE) signaling pathway (AID 651741; active = well fitted activation curve with a large enough effect in the signal ratio; the % refers to the signal ratio; note: potency is the fitted concentration of half-maximal effect; for activation: % of control where 0% means no effect). In short, it runs like this: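 Stably integrated ARE-beta-lactamase reporter HepG2 cells; 16 h compound incubation, 37 C; LiveBLAzer FRET substrate 2 h at room temperature; fluorescence intensity.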
Assay [9] is described as follows: qHTS assay for small molecule activators of the nuclear factor-kappa B (NF-kB) signaling pathway (AID 651749; active = well fitted activation curve with a large enough effect in the signal ratio; the % refers to the signal ratio; note: series mostly up to about 77 µM; % of control where 0% means no effect). Particulars: NF-kB-bla ME-180 cells, beta-lactamase FRET ratio, 16 h; activation: stronger effect = higher value. In a few lines:
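In this qHTS format, compounds acting as activators increase NF-kB-driven beta-lactamase in ME-180 cells, measured as disrupted FRET after 16 hr exposure at 37C and 5% CO2.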

Assay [10] has as its target Nuclear receptor subfamily 1 group I member 2 (Rattus norvegicus) (UniProt Q9R1A7). Nature of the assay: qHTS assay for small molecule activators of the rat pregnane X receptor (rPXR) signaling pathway (AID 651751; call rule not given here; note: 0% is about no effect). The conditions noted are these: rPXR reporter cells, luciferase (One-Glo), 24 h.
Assay [11] is described as follows: qHTS assay for small molecule activators of the human pregnane X receptor (PXR) signaling pathway (AID 720659; call rule not given here; note: 0% is about no effect).
In assay [12] the target is Cytochrome P450 3A4 (Homo sapiens) (UniProt P08684). Put plainly: qHTS Assay for Activators of Cytochrome P450 3A4 (AID 885; active = well fitted curve in the direction sought with a large enough effect; an effect the other way counts as inactive or inconclusive; note: nearly all actives have a fitted effect of over 65% in size). In short, it runs like this: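 Human CYP3A4 dealkylates Luciferin-PPXE to luciferin, which luciferase detection converts to light. Substrate was at its KM (25uM), buffer 200mM KPO4, reaction 60 min at RT.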
Chain of Cytochrome P450 3A4 (Homo sapiens) (P08684 whole entry, looked up): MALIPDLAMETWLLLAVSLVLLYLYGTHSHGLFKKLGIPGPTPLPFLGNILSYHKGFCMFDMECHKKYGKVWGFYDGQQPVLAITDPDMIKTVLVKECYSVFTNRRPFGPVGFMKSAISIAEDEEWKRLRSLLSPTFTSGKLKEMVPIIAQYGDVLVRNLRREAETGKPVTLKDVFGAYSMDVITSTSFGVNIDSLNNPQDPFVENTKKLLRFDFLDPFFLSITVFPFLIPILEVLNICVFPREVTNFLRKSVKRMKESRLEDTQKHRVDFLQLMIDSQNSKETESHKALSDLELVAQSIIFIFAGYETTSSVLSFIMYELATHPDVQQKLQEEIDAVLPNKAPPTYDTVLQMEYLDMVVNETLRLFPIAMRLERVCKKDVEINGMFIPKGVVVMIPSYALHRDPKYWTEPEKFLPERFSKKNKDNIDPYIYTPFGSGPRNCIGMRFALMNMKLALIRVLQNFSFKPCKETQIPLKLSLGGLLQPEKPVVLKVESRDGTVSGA
Assay [13] concerns the target Glucocorticoid receptor (Homo sapiens) (UniProt P04150). Put plainly: qHTS assay for small molecule agonists of glucocorticoid receptor signaling (AID 588532; active = well fitted curve in the direction sought with a large enough effect in the signal ratio, with a control signal flat; the % refers to the signal ratio;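 note: 100% = dexamethasone at 0.1 µM and 0% = DMSO only wells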). The conditions noted are these: HeLa MMTV-bla, beta-lactamase ratio, agonist, 18 h; activation: stronger effect = higher value, percent of dexamethasone control, DMSO zero. In a few lines:
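MMTV-bla HeLa beta-lactamase reporter cells in 1% charcoal/dextran FBS medium, compounds up to 92 uM for 18 h at 37 C, CCF4 readout; normalized to 0.1 uM dexamethasone (100%), EC50 and efficacy from Hill fits.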

In assay [14] the target is Vitamin D3 receptor (Homo sapiens) (UniProt P11473). Nature of the assay: qHTS assay for small molecule agonists of vitamin D receptor signaling (AID 588543).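 Note: 0% = DMSO basal and 100% = reference agonist control.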 In a few lines:
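VDR-UAS-bla HEK293T cells, 2000/well, 2% charcoal-stripped FBS; compound titration 16 h at 37 C; CCF4 beta-lactamase ratio read. Normalized to 50 nM 1-alpha,25-dihydroxyvitamin D3 (100%) and DMSO; Hill fit gives EC50, efficacy.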

Consider 13 compounds from PubChem BioAssay (NCATS).

Several values for one entry are separate records, joined by “and”; a condition that tells them apart may be missing. Identical values can stand only once. Inconclusive results are not listed. Activity calls are given as the source filed them. Unless noted, calls come from the whole dose curve.

Chain of Nuclear receptor subfamily 1 group I member 2 (Rattus norvegicus) (Q9R1A7 whole entry, looked up): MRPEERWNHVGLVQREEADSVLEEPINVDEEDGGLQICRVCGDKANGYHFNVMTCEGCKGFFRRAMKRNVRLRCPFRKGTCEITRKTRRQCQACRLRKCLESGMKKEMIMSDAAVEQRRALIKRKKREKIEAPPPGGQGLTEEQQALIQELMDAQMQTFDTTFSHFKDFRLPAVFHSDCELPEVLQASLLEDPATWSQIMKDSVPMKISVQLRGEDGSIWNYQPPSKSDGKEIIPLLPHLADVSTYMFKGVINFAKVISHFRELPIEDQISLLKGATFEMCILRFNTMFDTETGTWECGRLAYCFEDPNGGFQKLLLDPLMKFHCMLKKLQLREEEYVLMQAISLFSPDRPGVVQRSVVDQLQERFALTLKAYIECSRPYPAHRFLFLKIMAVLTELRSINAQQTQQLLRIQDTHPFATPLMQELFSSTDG
Chain of Glucocorticoid receptor (Homo sapiens) (P04150 whole entry, looked up): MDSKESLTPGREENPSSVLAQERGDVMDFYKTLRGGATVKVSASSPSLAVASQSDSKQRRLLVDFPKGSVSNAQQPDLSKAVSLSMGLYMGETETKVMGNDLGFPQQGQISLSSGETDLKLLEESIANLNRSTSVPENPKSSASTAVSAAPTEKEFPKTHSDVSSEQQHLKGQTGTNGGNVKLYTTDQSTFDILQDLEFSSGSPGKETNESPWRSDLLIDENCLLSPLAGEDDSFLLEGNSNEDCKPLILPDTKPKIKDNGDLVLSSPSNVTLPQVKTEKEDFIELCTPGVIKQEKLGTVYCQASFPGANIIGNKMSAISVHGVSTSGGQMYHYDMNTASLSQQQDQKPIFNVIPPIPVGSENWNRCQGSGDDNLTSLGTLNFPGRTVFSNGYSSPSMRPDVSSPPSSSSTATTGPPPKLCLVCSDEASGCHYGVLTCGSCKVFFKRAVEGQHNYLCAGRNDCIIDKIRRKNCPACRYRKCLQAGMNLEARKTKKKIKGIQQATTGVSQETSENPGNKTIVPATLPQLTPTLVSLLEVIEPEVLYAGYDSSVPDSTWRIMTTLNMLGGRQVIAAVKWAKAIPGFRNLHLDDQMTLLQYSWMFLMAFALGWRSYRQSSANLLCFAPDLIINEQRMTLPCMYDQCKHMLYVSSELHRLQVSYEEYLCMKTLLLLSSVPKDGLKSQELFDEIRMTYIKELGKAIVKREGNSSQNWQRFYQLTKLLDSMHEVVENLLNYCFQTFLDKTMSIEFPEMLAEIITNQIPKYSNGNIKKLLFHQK
Chain of Vitamin D3 receptor (Homo sapiens) (P11473 whole entry, looked up): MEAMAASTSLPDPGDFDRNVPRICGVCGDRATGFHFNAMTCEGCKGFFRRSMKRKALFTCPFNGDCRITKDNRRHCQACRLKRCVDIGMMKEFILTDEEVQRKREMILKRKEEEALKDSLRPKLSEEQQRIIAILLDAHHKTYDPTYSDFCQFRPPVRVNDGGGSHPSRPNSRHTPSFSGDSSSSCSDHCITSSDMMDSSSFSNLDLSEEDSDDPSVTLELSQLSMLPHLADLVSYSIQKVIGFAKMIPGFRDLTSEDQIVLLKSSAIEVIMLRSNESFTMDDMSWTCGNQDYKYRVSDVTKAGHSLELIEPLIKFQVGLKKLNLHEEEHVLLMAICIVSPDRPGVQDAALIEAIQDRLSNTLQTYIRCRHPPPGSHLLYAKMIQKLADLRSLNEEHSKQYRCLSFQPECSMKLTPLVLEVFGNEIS
Chain of Bile acid receptor (Homo sapiens) (Q96RI1 whole entry, looked up): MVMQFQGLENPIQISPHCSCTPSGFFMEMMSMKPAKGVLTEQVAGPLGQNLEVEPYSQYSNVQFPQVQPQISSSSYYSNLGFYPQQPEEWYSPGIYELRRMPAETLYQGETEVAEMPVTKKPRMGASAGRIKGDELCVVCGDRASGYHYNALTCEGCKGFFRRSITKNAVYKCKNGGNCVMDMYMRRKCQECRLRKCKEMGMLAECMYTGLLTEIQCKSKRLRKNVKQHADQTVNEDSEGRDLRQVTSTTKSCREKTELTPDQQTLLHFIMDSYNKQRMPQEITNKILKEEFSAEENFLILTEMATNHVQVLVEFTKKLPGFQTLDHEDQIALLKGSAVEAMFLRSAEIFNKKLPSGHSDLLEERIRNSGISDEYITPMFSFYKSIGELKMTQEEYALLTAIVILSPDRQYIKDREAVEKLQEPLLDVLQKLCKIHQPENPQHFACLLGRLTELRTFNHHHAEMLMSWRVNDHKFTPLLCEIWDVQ

Regarding `CC1CC[C@@]2(OC1)O[C@@H]1[C@@H](O)[C@H]3C4CC[C@H]5C[C@@H](O[C@@H]6O[C@H](CO)[C@H](O[C@@H]7O[C@H](CO)[C@@H](O)[C@H](O[C@@H]8OC[C@@H](O)[C@H](O)[C@H]8O)[C@H]7O[C@@H]7O[C@H](CO)[C@@H](O)[C@H](O[C@@H]8O[C@H](CO)[C@@H](O)[C@H](O)[C@H]8O)[C@H]7O)[C@H](O)[C@H]6O)[C@H](O)C[C@]5(C)C4CC[C@]3(C)[C@H]1[C@@H]2C` (stereo partly specified), the Potency result in assay [1] is “inactive”. For the same compound, the result in assay [2] was inactive.
Regarding `O=C1NCCN1Cc1ccc(Cl)nc1`, the activation is 5.64% (inactive) in assay [3] and -1.02% (inactive) in [9]. For the same compound, the Potency result in assay [4], in assay [5], in [7] and in [8] was “inactive” each time. Moreover, the figures for the max response in assay [6] and in assay [10] were -14.3% and 1.46% (inactive), respectively. Moreover, the call in assay [11] was inactive.
As for `CC(C)[C@]1(NC(=O)[C@@H]2C=C3c4cccc5[nH]cc(c45)C[C@H]3N(C)C2)O[C@@]2(O)C3CCCN3C(=O)[C@H](Cc3ccccc3)N2C1=O` (stereo partly specified), the Potency in [1] was 1 µM (active). Besides, in assay [12], the Potency result was “inactive”. In addition, the result in [2] was inactive.
Regarding `O=C(NC(=O)c1c(F)cccc1F)Nc1ccc(OC(F)(F)C(F)OC(F)(F)F)c(Cl)c1` (stereo unspecified), the activation in assay [13] is -15.7% (inactive). The max response in assay [6] was 59.9%; in assay [10] it was 1.96% (inactive). The Potency result in assay [7] is “inactive”. Besides, the outcome in [14] and in assay [11] was inactive.
`CC(C)(c1ccccc1)c1cc(-n2nc3ccccc3n2)c(O)c(C(C)(C)c2ccccc2)c1`: the activation in assay [13] was -6.85% (inactive); in assay [9] it was 0.903% (inactive). Further, the figures for the max response in [6] and in assay [10] were 10.7% and 2.09% (inactive), respectively. The Potency entry in [7] was “inactive”. Moreover, the result in assay [14] and in assay [11] was inactive. Moreover, the Potency in [8] is 61.1 µM (active).
As to `CCOP(=S)(OCC)Oc1cnc2ccccc2n1`, the Potency result in assay [5], in assay [7] and in [8] was “inactive” each time. Further, the activation is -1.45% (inactive) in assay [13] and -0.487% (inactive) in assay [9]. The max response is 6.57% in assay [6] and 7.55% (inactive) in assay [10].
Turning to `CSC(=O)c1c(C(F)F)nc(C(F)(F)F)c(C(=O)SC)c1CC(C)C`, the activation in assay [13] is -2.18% (inactive). Besides, in assay [6], the max response was 97.5%. For the same compound, the Potency entry in assay [7] is “inactive”.
As to `CC(C)(C)C(=O)[C@@H](Oc1ccc(Cl)cc1)n1cncn1`, the activation in [13] was 6.65% (inactive); in assay [9], -1.55% (inactive). In assay [6], the max response came out at 38.3%. Further, the Potency result in assay [7] was “inactive”. Moreover, the compound was classed as inactive in assay [14].
Regarding `CCOC(=O)Nc1cccc(OC(=O)Nc2ccccc2)c1`, the activation in assay [13] was -3.53% (inactive); in assay [9], 0.127% (inactive). The max response in assay [6] was determined as 9.77%. Moreover, the Potency entry in assay [7] was “inactive”. In addition, in [14], the result was inactive.
Regarding `CCNP(=S)(OC)O/C(C)=C/C(=O)OC(C)C` (stereo unspecified), the result in [14] was inactive. Also, the activation in assay [9] was 0.112% (inactive).
For `CCOP(=S)(OCC)Oc1ccc(S(C)=O)cc1` (stereo unspecified), the figures for the max response in assay [6] and in assay [10] were -64.2% and 7.38% (inactive), respectively. Further, the Potency entry in assay [7] and in assay [8] was “inactive” each time. Further, in assay [14], the result was inactive.
As for `CC(C)(C)C(=O)[C@H](Oc1ccc(Cl)cc1)n1cncn1`, the activation was -0.211% (inactive) in [13] and -5.68% (inactive) in [9]. Further, the call in assay [14] was inactive.
In the case of `CCCCC(C#N)(Cn1cncn1)c1ccc(Cl)cc1` (stereo unspecified), the activation in [13] was -4.2% (inactive) and -7.49% (inactive). Also, the max response in assay [6] was 26.8%. In addition, in assay [7], the Potency result is “inactive”.
